# Laboratory results taken from publication PMC7826789 (International Journal of Molecular Sciences, 2021).
# Columns and labels:
# Conditions in all cases: Compound Concentration (nM):1000
# AMPK-alpha1 = test system: T1, AMPK-alpha1
# T1 construct: gene PRKAA1
# AMPK-alpha2 = test system: T2, AMPK-alpha2
# T2 construct: gene PRKAA2
# ANKK1 = test system: ANKK1
# ARK5 = test system: T3, ARK5
# T3 construct: gene NUAK1
# ASK1 = test system: T4, ASK1
# T4 construct: gene MAP3K5
# ASK2 = test system: T5, ASK2
# T5 construct: gene MAP3K6
# AURKA = test system: AURKA
# AURKB = test system: AURKB
# AURKC = test system: AURKC
# AXL = test system: AXL
# BIKE = test system: T6, BIKE
# T6 construct: gene BMP2K
# BLK = test system: BLK
# BMPR1A = test system: BMPR1A
# BMPR1B = test system: BMPR1B
# BMPR2 = test system: BMPR2
# BMX = test system: BMX
# BRAF(V600E) = test system: BRAF(V600E)
# BRAF = test system: BRAF
# BRK = test system: T7, BRK
# T7 construct: gene PTK6
# BRSK1 = test system: BRSK1
# 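Further: KINOMEscan scanMAX binding as percent activity remaining versus control; lower means stronger binding.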
SMILES,Percent Control (AMPK-alpha1),Percent Control (AMPK-alpha2),Percent Control (ANKK1),Percent Control (ARK5),Percent Control (ASK1),Percent Control (ASK2),Percent Control (AURKA),Percent Control (AURKB),Percent Control (AURKC),Percent Control (AXL),Percent Control (BIKE),Percent Control (BLK),Percent Control (BMPR1A),Percent Control (BMPR1B),Percent Control (BMPR2),Percent Control (BMX),Percent Control (BRAF(V600E)),Percent Control (BRAF),Percent Control (BRK),Percent Control (BRSK1)
Nc1ncnc2occ(-c3ccc(NC(=O)Nc4cc(C(F)(F)F)ccc4F)cc3)c12 [GW770249X],100%,86%,32%,100%,100%,80%,66%,5.7%,35%,0%,100%,83%,100%,100%,97%,41%,7%,28%,100%,100%
NS(=O)(=O)c1ccc(N/N=C2\C(=O)Nc3ccc(C(=O)NCc4ccncc4)cc32)cc1 [GW300657X],78%,83%,27%,86%,100%,70%,57%,59%,76%,95%,60%,99%,100%,78%,68%,100%,87%,97%,100%,100%
NS(=O)(=O)c1ccc(N/N=C2\C(=O)Nc3ccc(-c4cnco4)cc32)cc1 [GW276655],95%,100%,65%,100%,100%,85%,70%,66%,65%,100%,20%,63%,100%,94%,62%,100%,100%,86%,82%,100%
Cl.O=C(Nc1ccc(Oc2ccc3[nH]c(NC(=O)c4ccccc4)nc3c2)cc1)Nc1cc(C(F)(F)F)ccc1F [GW709042A],56%,100%,95%,100%,100%,80%,82%,61%,37%,0%,100%,98%,98%,94%,100%,94%,34%,58%,100%,100%
Cl.O=C(O[C@H]1CN[C@H](C#Cc2cc3ncnc(Nc4ccc5c(cnn5Cc5ccccc5)c4)c3s2)C1)N1CCOCC1 [GSK200398A],100%,92%,100%,91%,100%,88%,71%,84%,100%,100%,100%,100%,96%,90%,99%,98%,99%,91%,78%,100%
COc1cc(/C=N/Nc2ncnc3[nH]ncc23)ccc1O [GW578748X],79%,54%,21%,100%,100%,75%,41%,56%,58%,65%,53%,32%,100%,22%,9.6%,89%,26%,35%,80%,100%
CCc1ccc(Oc2nccc(-c3c(-c4ccc(F)cc4)ncn3C3CCNCC3)n2)cc1 [SB-242719],100%,99%,83%,100%,84%,66%,81%,100%,98%,100%,100%,82%,87%,88%,82%,100%,100%,100%,94%,94%
COc1cccc(-c2c[nH]c3c(N/N=C/c4ccncc4)ncnc23)c1 [GW814408X],100%,85%,100%,100%,100%,100%,82%,75%,48%,71%,38%,19%,31%,0.1%,99%,100%,26%,29%,100%,100%
CCn1c(-c2nonc2N)nc2c(C#CC(C)(C)O)nc(OCCNC)cc21.Cl [GSK949675],100%,100%,100%,100%,95%,100%,90%,100%,100%,100%,75%,96%,89%,89%,100%,100%,100%,100%,100%,100%
COc1cc(N2CCN(C(C)C)CC2)ccc1Nc1nc(Nc2ccc(F)cc2C(=O)NC[C@@H](O)CO)c2cc[nH]c2n1 [GSK1392956A],100%,100%,92%,67%,100%,73%,95%,91%,90%,46%,81%,99%,100%,88%,97%,100%,90%,94%,100%,100%
COc1ccccc1-c1cc(/C=C2\C(=O)Nc3ncc(Br)cc32)cc(Br)c1O [GW442130X],100%,94%,100%,100%,98%,100%,25%,48%,80%,92%,100%,63%,86%,85%,97%,100%,68%,78%,100%,98%
COc1cc2ncnc(Nc3ccc4c(cnn4Cc4ccccc4)c3)c2cc1OC.Cl [GW282449A],100%,100%,88%,100%,100%,74%,100%,100%,87%,89%,100%,23%,92%,91%,100%,100%,100%,100%,75%,100%
CC(C)COC(=O)c1ccc2c(c1)/C(=C/Nc1ccc(S(N)(=O)=O)cc1)C(=O)N2 [GW416981X],100%,92%,44%,97%,100%,85%,66%,65%,35%,100%,27%,100%,100%,96%,30%,100%,97%,100%,100%,100%
CCS(=O)(=O)c1ccc(OC)c(Nc2ncc(-c3cccc(OC)c3)o2)c1 [GW580509X],100%,100%,95%,100%,100%,85%,88%,83%,100%,95%,100%,21%,100%,45%,100%,100%,78%,86%,100%,100%
Cl.O=C(Nc1ccc(Oc2ccc3[nH]c(NC(=O)c4ccco4)nc3c2)cc1)Nc1cc(C(F)(F)F)ccc1F [GW683134A],67%,82%,100%,100%,100%,93%,98%,13%,56%,0%,100%,70%,73%,100%,98%,87%,13%,32%,100%,100%
C[C@@H](Oc1cc(-n2cnc3ccc(OC4CCN(C)CC4)cc32)sc1C(N)=O)c1ccccc1Cl [GSK579289A],45%,100%,63%,19%,99%,66%,76%,94%,65%,67%,19%,94%,72%,67%,78%,98%,82%,95%,77%,64%
COc1ccc2[nH]c3c4[nH]c5ccc(OC)cc5c4c4c(c3c2c1)C(=O)NC4=O [GW296115X],44%,54%,71%,25%,83%,86%,57%,16%,17%,30%,76%,71%,100%,56%,93%,99%,89%,86%,81%,10%
CN1CCN(C(=O)c2ccc(NC(=O)Nc3ccc(N(C)c4ccnc(Nc5ccc(CS(C)(=O)=O)cc5)n4)cc3)cc2)CC1.Cl [GW830263A],82%,87%,28%,78%,100%,67%,0%,0.4%,0.2%,9.7%,2.4%,87%,32%,1.1%,56%,59%,85%,89%,95%,100%
NS(=O)(=O)c1ccc(N/N=C2\C(=O)Nc3ccc(C(=O)NCCc4c[nH]cn4)cc32)cc1 [GW300660X],100%,100%,59%,80%,100%,65%,72%,55%,99%,100%,100%,100%,100%,95%,87%,100%,86%,100%,100%,100%
COc1ccc(COc2ccc(Cc3cnc(N)nc3N)cc2OC)cc1 [GW632580X],89%,99%,81%,100%,80%,85%,76%,100%,100%,100%,94%,78%,100%,92%,94%,100%,91%,100%,100%,100%
